The panel holds about 83,000 compounds, 20% with a hit somewhere; the sample as a whole holds those more often.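 Compound tested at a single concentration for 48 hours in 96-well plates; a percent growth value below 10 was scored as active.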 Values without a mark were called inactive. Calls of active or inactive are those of the source.
What follows are molecules tested on HT29 colon (assay: NCI-60 one-dose screen, 48 h (100 = growth as untreated, 0 = no growth, -100 = all killed)). Conditions: 10 µM unless noted.
Protocol: Growth inhibition of the HT29 human tumor cell line is measured as a screen for anti-cancer activity. Cells are grown in 96 well plates and exposed to the test compound for 48 hours. Compounds are tested at a single concentration, which is 10^-5 M for most compounds. The reported endpoint is percent growth (GI% or GIPRCNT), where numbers from 0 - 100% represent growth inhibition, and numbers from -100% - 0 represent cell death. For example, a value of 40 represents 60% growth inhibition. A value of 0 means no net growth occurred over the course of the experiment. A value of -40 indicates 40% of cells at the beginning of the experiment died by the end of the experiment. A value of -100 means all cells are dead at the end of the experiment.
NCI-60 Human Tumor Cell Lines Screen was performed using the standard one-dose NCI protocol, which is described in more detail at https://dtp.cancer.gov/discovery_development/nci-60/default.htm.
Compounds with GIPRCNT values below 10 were considered active. Activity score was based on GIPRCNT using the following formula: […]
Score is 0 for GIPRCNT values of 100 or above, 50 for GIPRCNT values of 0, and 100 for GIPRCNT values of -100.
In the case of `CCNC(=O)Oc1ccc(/C(=C(\C)c2ccc(Cl)cc2)c2ccc(OCCN3CCCCC3)cc2)cc1`, the growth is reported as 0.431% (active). In the case of `CN(C)[C@@H]1C(=O)C(C(=O)NCc2nc3[nH]cnc(=S)c3[nH]2)=C(O)[C@@]2(O)C(=O)C3=C(O)c4c(O)cccc4[C@@](C)(O)[C@H]3C[C@@H]12`, the growth is reported as 64.3%. In the case of `CC(=O)Oc1ccc(Cl)cc1CN(C(C)=O)C1CCCCC1`, the growth is reported as 107%. `Cn1ncc2c(=O)nc3c(-c4ccccc4)n[nH]n3c21` was tested, and the growth was 103%. Molecule `CC(O)CN(CC(C)O)c1ccc2c(c1)Cc1cc([N+](=O)[O-])ccc1-2` (stereo not given) has a growth of 103%. For `Oc1cccc2ccc(N/N=C/c3cc(CN4CCOCC4)c(O)c4ncccc34)nc12`, the growth was 17.6%. With `NC(=NCCCC1(c2ccccc2)CCCC1)Nc1ccc(Cl)cc1` the growth was -15.4% (active). `COc1cc(C=Nc2oc(-c3ccccc3)c(-c3ccccc3)c2C#N)cc(CN2CCCCC2)c1O` gave a growth of 102%. `Cc1ccc2c(C(C[N+](=O)[O-])c3ccco3)c(-c3ccccc3)[nH]c2c1` (stereo not given) was tested, and the growth was 5.24% (active). Molecule `O=C1C=C(OCC=C(Cl)Cl)C(=O)c2ccccc21` has a growth of 82.4%. `Cc1nn(-c2ccc(F)cc2)c2ncnc(Oc3ccc(NC(=O)Nc4ccc(Cl)c(C(F)(F)F)c4)cc3)c12` gave a growth of 109%. In the case of `Cn1cc(-c2nonc2-c2c[nH]c3ccc(F)cc23)c2cccnc21`, the growth is reported as 99.3%. In the case of `Cc1ccc2c(C(C[N+](=O)[O-])c3ccccc3)c(-c3ccccc3)[nH]c2c1` (stereo not given), the growth is reported as 0.357% [9.5 µM] (active). `CC(C)(C)CC(C)(C)c1ccc(OCCOCC[N+](C)(C)Cc2ccccc2)cc1` was tested, and the growth was -50.5% (active). In the case of `CC(C)(C)c1cc(C(C)(C)C)cc(S(=O)(=O)Nc2cc3ccccc3cc2C(=O)NCCN)c1`, the growth is reported as -43.7% (active). With `COc1ccc(-n2nc(C)c3c(Oc4ccc(NC(=O)Nc5c(Cl)cccc5Cl)cc4)ncnc32)cc1` the growth was 107%. For `CN1CCN(Cc2ccc(NC(=O)c3cncc(C#Cc4cncn5ccnc45)c3)cc2C(F)(F)F)CC1`, the growth was 19.2%. For `O=c1c(F)cn(Cc2ccccc2CCl)c(=O)n1Cc1ccccc1CCl`, the growth was -83.7% (active). `N#C/C(=C\c1ccc(-c2cc(C(F)(F)F)ccc2Cl)o1)c1nc(-c2ccco2)cs1` showed a growth of 101%. In the case of `O=C1c2ccccc2C(=O)c2c(N=Nc3[nH]c(=S)[nH]c3O)cccc21`, the growth is reported as 9.93% (active). With `O=C1Nc2c(ccc(Cl)c2Cl)/C1=C\c1cc(C(F)(F)F)cc(C(F)(F)F)c1` the growth was -26.5% (active). `Cc1cc(N2CCN(c3ccnc4cc(Cl)ccc34)CC2)nc(N2CCOCC2)n1` gave a growth of 67.6%. For `CC[C@]1(O)C[C@@H]2CN(CCc3c([nH]c4ccccc34)[C@@](C(=O)OC)(c3cc4c(cc3OC)N(C)[C@H]3[C@@](O)(C(N)=O)[C@H](O)[C@]5(CC)[C@@H]6C[C@@H]6CN6CC[C@]43[C@@H]65)C2)C1`, the growth was 2.2% (active). With `CN(Cc1cc(Cl)cc(Cl)c1O)Cc1cc(Cl)cc(Cl)c1O` the growth was 94.1%. Molecule `C=C1c2nc3ccccc3n2C=C(c2ccc(OC)cc2)N1Cc1ccccc1` has a growth of 73.2%. Molecule `Cn1c(O)c(N=NC(=O)c2cc(-c3ccccc3)on2)c2ccccc21` has a growth of 105%. Work on `C=C1C(=O)O[C@H]2[C@H]1CC/C(COC(=O)NCc1ccc(OC)c(OC)c1)=C\CC[C@@]1(C)O[C@@H]21` yielded a growth of 28.8%. In the case of `O=S(=O)(Nc1ccc(Br)c(Cl)c1)c1ccc(-c2cnc(C3CC3)o2)cc1`, the growth is reported as -15.3% (active). Work on `COC[C@H](C)n1c(C2CCOCC2)nc2cnc3cc(-c4c(C)noc4C)c(OC)cc3c21` yielded a growth of 23.4%. In the case of `C=CCSSc1ncnc2c1ncn2C1OC(CO)C(O)C1O` (stereo not given), the growth is reported as 28.6%. For `CCCCCCCCCCCCC[N+](C)(C)Cc1ccccc1`, the growth was -62.7% (active). `CCOc1ccc(-n2nc(C(=O)Nc3ccccc3)nc2-c2cc(OC)c(OC)c(OC)c2)cc1` gave a growth of 13%. `COc1ccc(S(=O)(=O)N2CCCCC2)cc1NC(=O)c1[nH]c(C)c2c1CCCCC2=O` gave a growth of 11%. For `C=C1c2nc3ccccc3n2C=C(c2cccc(Cl)c2)N1Cc1ccc(OC)cc1`, the growth was 99.1%. `CC(=O)c1cc2c(N)c(C(=O)Nc3ccccc3)sc2nc1C` showed a growth of 67.3%. `COc1cccc(/C=N/NC(=O)c2ccccc2Nc2ccnc(C(F)(F)F)c2)c1O` gave a growth of 51.3%. In the case of `C#CC(F)(F)[C@]1(O)CC[C@H]2[C@@H]3CCC4=CC(=O)CCC4=C3[C@@H](c3ccc(C4CC4)cc3)C[C@@]21C`, the growth is reported as -63.9% (active). `Cc1cc(C)nc(SC2=C(Nc3cc(Cl)ccc3O)C(=O)N(Cc3ccccc3)C2=O)n1` showed a growth of 108% [30 µM]. With `O=C1NC(=Nc2ccc(O)cc2)S/C1=C\c1cccc(Cl)c1` the growth was 109%. Work on `NC(=O)c1cc(Br)ccc1NC(=O)/C=C/c1ccccc1` yielded a growth of 13.9%.

Reference: PubChem BioAssay (NCI)
